According to ChEMBL document CHEMBL1157539, “Thousands of chemical starting points for antimalarial lead identification” (Nature, 2010):

Legend:
Type in all cases: functional
Plasmodium falciparum [1] = assay: GSK_TCMDC: Inhibition of Plasmodium falciparum 3D7 in whole red blood cells, using parasite LDH activity as an index of growth. Test compounds present at 2uM
Plasmodium falciparum [2] = assay: GSK_TCMDC: Inhibition of Plasmodium falciparum Dd2 in whole red blood cells, using parasite LDH activity as an index of growth. Test compounds present at 2uM
HepG2 = assay: GSK_TCMDC: Percent inhibition of human HepG2 cell line. Test compounds present at 10uM.

Structure (SMILES) | Inhibition (Plasmodium falciparum [1]) | Inhibition (Plasmodium falciparum [2]) | Inhibition (HepG2)
O=C(/C=C/c1ccc(Cl)c(Cl)c1)NCCCCCN1CCC(CCNC(=O)/C=C/c2cc(C(F)(F)F)ccc2F)CC1 | 98% | 46% | 25%
O=C(NC1CCN(Cc2ccccc2)CC1)c1ccc(-c2nc3cc(F)c(F)cc3[nH]2)s1 | 100% | 97% | 6%
O=c1cc(NCCCNCc2[nH]c3cc(Cl)cc(Cl)c3c2Cn2cccn2)[nH]c2ccccc12 | 86% | 2% | 5%
CCCCCc1ccc(NC(=O)Nc2ccc(Cn3ncc(N4CCCNCC4)c(Cl)c3=O)cc2)cc1.O=C(O)C(F)(F)F | 87% | 23% | 15%
c1ccc(-c2cc3cccc(-c4nc5cnccc5[nH]4)c3o2)cc1 | 100% | 95% | 37%
Cc1cc(=O)c(-c2ccc(Oc3cccc(OC(F)(F)F)c3)cc2)c(C)[nH]1 | 97% | 96% | 13%
O=C(Nc1ccc(OC2CCN(Cc3ccccc3)C2)c(Cl)c1)c1cccs1.O=C(O)C(F)(F)F (stereo not given) | 97% | 96% | 13%
CNCCNCc1ccc(-c2cccc(-c3nc4cc(C(F)(F)F)ccc4[nH]3)c2)cc1.O=C(O)C(F)(F)F | 98% | 77% | 27%
CCOC(=O)CNC(=O)c1cc(=O)c2ccccc2o1 | 99% | 0% | 22%
Clc1ccccc1CN1CCC(NCc2cccc(-n3ccnc3)c2)CC1.O=C(O)C(F)(F)F | 100% | 43% | 6%
COc1ccc2nc(N3CCN(C(=O)OC(C)(C)C)CC3)nc(NCCCc3ccccc3)c2c1 | 100% | 95% | 9%
OCC1CCN(Cc2cccc(C#Cc3cc4ncnc(Nc5ccc(OCc6cccc(F)c6)c(Cl)c5)c4s3)n2)CC1 | 99% | 95% | 41%
Cc1cccc2c3c([nH]c12)C1(CCN(CCc2ccccc2)CC1)NC(C(=O)NCc1ccccc1)C3 (stereo not given) | 86% | 52% | 10%
CCCCCCCc1ccc(-c2c(C)[nH]c(C)c(Cl)c2=O)cn1 | 99% | 96% | 0%
COc1ccc(Nc2cc(C)c3cc(NC(=O)c4ccncc4)ccc3n2)cc1 | 98% | 26% | 0%
O=C(Nc1ccccc1Cc1ccccc1)c1ccccc1C(F)(F)F | 99% | 85% | 0%
CC(C)NCc1cccc(-c2ccc(NC(=O)c3ccc(C#N)cc3)cc2)c1.O=C(O)C(F)(F)F | 99% | 8% | 15%
CCOc1ccccc1C(=O)N1CCc2cc3nccc(N4CCN5CCC[C@H]5C4)c3cc21 | 100% | 58% | 4%
CCCOc1cccc(C(=O)N[C@@H](Cc2ccccc2)[C@H](O)CNCc2ccccc2OC)c1 | 95% | 61% | 11%
Br.CCCN(CCCCCCNCCc1ccc(Cl)cc1)CCc1ccc(O)c(O)c1 | 91% | 11% | 26%
CS(=O)(=O)O.c1ccc2c(CNCCCCCCNCc3c(OCC4CC4)ccc4ccccc34)c(OCC3CC3)ccc2c1 | 93% | 97% | 100%
O=C(NC1CCN(CCC(NC(=O)c2ccccc2)c2ccc(Cl)c(Cl)c2)CC1)c1ccc(Cl)cc1 (stereo not given) | 97% | 36% | 17%
COc1ccc(NC(=O)N2CCc3ccc(OCCN(C(C)C)C(C)C)cc32)cc1C(F)(F)F.O=C(O)C(F)(F)F | 90% | 6% | 0%
O=c1cc(NCCCNCc2cccc(C(F)(F)F)c2Cl)[nH]c2ccccc12 | 94% | 24% | 0%
O=C(NCCc1ccc(Cl)c(Cl)c1)c1ccc(CNC(=O)c2ccc(O)c(-c3ccc(Cl)c(Cl)c3)c2)cc1 | 97% | 3% | 0%
COc1ccc(C2CCN(C#N)C2)cc1OC1CCCC1 (stereo not given) | 100% | 97% | 9%
Cc1ccc(-c2cc(C(=O)Nc3ccc(S(=O)(=O)N(C)Cc4ccccc4)cc3)[nH]n2)c(O)c1 | 99% | 67% | 34%
c1cc(CNc2ncc(-c3ccsc3)c(-c3nccs3)n2)ccn1 | 89% | 81% | 18%
Cc1cc(=NN=Cc2cccc(F)c2)c2cccc(C)c2[nH]1 | 100% | 53% | 14%
CC(=O)Nc1nc(C(=O)Nc2ccc(-c3cccc(-c4nc5ccccc5[nH]4)c3)cc2)cs1 | 99% | 83% | 68%
